In ChEMBL document CHEMBL2218924, “A broad activity screen in support of a chemogenomic map for kinase signalling research and drug discovery” (Biochem J, 2013):

Key:
[1] = molecular target: Tyrosine-protein kinase SYK (Homo sapiens) (UniProt P43405); details: at 10 µM
[2] = molecular target: T1, Mitogen-activated protein kinase kinase kinase 7 (Homo sapiens) (UniProt O43318); details: at 1 µM
T1 sequence (whole entry): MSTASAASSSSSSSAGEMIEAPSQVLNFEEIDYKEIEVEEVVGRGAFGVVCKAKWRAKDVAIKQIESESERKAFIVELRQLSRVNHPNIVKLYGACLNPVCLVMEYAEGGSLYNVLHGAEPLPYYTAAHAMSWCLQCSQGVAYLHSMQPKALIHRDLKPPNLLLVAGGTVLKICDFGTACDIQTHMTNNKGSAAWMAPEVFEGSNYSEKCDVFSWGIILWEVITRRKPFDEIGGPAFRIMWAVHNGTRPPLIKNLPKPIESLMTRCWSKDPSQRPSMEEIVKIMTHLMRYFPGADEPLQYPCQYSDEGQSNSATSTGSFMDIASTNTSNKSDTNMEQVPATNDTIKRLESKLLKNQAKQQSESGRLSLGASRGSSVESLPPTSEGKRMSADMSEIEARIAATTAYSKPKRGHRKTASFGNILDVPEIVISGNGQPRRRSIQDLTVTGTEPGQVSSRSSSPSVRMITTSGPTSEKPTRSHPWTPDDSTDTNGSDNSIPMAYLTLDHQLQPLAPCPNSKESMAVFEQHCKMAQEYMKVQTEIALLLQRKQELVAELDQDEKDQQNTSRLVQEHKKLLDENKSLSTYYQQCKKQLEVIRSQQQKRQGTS

[3] = molecular target: T1, Mitogen-activated protein kinase kinase kinase 7 (Homo sapiens); details: at 10 µM
[4] = molecular target: T2, Serine/threonine-protein kinase TAO1 (Homo sapiens) (UniProt Q7L7X3); details: at 1 µM
T2 sequence (whole entry): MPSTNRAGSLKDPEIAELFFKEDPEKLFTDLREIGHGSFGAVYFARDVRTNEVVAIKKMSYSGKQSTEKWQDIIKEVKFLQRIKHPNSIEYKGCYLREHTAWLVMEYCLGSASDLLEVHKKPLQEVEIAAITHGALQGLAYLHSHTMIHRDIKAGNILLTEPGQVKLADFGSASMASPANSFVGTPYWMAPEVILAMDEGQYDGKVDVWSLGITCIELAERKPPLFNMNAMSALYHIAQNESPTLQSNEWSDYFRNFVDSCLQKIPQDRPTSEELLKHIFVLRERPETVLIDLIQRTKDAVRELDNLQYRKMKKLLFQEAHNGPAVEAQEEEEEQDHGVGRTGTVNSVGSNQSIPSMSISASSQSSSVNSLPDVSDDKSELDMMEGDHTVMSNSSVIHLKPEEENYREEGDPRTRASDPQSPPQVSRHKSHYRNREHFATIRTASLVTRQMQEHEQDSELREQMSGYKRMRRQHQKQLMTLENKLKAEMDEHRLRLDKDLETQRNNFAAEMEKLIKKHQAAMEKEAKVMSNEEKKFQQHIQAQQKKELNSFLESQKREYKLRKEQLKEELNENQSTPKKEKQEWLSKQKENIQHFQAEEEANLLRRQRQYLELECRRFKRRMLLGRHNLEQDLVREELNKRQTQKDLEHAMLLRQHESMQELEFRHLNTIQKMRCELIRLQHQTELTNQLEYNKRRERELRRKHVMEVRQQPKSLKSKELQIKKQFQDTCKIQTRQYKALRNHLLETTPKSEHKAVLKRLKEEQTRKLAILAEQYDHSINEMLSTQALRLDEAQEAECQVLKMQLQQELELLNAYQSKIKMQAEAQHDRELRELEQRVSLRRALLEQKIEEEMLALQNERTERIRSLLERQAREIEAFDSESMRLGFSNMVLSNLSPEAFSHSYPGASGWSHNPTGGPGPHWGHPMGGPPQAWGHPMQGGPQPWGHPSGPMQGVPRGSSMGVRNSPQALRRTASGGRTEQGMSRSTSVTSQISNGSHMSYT

[5] = molecular target: T2, Serine/threonine-protein kinase TAO1 (Homo sapiens); details: at 10 µM
[6] = molecular target: T3, Serine/threonine-protein kinase TAO2 (Homo sapiens) (UniProt Q9UL54); details: at 1 µM
T3 sequence (whole entry): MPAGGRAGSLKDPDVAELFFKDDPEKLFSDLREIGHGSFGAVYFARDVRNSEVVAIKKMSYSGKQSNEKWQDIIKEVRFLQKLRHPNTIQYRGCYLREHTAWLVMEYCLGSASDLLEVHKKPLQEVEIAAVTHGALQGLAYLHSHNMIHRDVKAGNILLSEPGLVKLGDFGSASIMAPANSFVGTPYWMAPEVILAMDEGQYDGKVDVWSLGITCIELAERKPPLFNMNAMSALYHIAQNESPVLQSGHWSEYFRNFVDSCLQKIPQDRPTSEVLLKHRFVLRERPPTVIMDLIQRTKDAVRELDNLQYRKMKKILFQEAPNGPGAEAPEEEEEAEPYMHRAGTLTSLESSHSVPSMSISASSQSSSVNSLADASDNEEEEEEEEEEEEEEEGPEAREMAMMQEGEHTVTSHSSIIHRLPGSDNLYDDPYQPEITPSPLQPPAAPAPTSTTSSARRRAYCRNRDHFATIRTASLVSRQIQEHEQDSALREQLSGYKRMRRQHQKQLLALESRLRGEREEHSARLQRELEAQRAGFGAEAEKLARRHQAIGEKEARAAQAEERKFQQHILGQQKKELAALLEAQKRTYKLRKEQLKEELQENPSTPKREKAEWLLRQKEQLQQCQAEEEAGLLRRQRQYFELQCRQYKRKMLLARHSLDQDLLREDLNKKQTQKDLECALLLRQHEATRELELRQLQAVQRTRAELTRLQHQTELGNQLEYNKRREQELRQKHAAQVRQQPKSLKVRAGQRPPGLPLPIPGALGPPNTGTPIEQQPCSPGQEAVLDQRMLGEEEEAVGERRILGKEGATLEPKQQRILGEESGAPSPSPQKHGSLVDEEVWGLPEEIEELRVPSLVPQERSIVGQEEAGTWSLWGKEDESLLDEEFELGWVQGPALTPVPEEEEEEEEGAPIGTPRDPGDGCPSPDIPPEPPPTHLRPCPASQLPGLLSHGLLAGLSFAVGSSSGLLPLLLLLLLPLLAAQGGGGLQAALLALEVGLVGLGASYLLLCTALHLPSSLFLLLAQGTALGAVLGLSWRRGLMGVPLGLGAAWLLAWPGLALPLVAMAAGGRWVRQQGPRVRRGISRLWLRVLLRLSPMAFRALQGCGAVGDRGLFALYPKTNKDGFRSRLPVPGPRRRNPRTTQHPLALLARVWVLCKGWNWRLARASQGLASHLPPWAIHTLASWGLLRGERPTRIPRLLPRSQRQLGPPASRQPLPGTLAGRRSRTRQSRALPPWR

[7] = molecular target: T3, Serine/threonine-protein kinase TAO2 (Homo sapiens); details: at 10 µM
[8] = molecular target: T4, Serine/threonine-protein kinase TAO3 (Homo sapiens) (UniProt Q9H2K8); details: at 1 µM
T4 sequence (whole entry): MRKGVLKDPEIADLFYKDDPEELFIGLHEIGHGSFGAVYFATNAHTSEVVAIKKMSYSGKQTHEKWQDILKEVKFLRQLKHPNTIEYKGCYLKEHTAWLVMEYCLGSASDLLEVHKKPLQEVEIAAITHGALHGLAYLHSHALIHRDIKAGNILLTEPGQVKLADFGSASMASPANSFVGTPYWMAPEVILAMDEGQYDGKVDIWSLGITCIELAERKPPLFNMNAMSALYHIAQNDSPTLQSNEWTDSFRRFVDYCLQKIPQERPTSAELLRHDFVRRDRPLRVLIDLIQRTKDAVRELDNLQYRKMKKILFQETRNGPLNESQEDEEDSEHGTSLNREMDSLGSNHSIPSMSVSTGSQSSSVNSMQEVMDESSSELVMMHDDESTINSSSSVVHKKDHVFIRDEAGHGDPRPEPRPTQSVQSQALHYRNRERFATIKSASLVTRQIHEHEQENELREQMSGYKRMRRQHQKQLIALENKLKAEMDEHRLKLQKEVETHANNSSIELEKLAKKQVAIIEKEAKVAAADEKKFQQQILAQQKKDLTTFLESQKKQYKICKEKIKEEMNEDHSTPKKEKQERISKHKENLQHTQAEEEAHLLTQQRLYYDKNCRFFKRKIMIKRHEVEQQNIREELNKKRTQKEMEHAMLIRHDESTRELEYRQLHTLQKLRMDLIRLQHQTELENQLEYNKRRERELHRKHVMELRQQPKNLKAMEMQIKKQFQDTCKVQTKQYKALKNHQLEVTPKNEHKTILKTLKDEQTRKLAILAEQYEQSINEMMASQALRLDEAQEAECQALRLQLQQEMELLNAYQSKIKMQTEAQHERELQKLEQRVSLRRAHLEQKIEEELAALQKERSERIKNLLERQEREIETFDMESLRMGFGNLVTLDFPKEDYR

[9] = molecular target: T4, Serine/threonine-protein kinase TAO3 (Homo sapiens); details: at 10 µM
[10] = molecular target: T5, Serine/threonine-protein kinase TBK1 (Homo sapiens) (UniProt Q9UHD2); details: at 1 µM
T5 sequence (whole entry): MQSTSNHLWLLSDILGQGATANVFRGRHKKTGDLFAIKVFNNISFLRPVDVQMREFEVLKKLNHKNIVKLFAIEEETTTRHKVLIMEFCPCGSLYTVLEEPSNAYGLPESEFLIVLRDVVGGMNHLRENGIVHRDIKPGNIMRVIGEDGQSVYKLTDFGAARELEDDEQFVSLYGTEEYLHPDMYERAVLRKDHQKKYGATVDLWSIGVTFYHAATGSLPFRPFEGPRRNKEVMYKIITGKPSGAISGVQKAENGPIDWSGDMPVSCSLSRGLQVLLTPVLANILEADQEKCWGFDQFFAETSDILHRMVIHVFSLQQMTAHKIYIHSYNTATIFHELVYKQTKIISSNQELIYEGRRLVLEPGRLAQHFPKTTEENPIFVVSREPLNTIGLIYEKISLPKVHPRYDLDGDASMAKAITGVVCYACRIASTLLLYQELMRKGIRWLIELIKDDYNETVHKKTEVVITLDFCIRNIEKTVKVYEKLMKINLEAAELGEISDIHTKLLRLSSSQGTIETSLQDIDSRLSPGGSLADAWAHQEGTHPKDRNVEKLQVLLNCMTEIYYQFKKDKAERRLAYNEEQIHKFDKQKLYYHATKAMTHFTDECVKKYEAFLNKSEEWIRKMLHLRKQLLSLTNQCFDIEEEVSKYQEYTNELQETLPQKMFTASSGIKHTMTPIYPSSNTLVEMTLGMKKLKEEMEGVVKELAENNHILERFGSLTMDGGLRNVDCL

How did the residual activity [1] turn out when `CCC(=O)Nc1ccc2ncnc(Nc3cccc(Br)c3)c2c1` was run?
The residual activity was 84%.

And the residual activity [2]?
The residual activity was 92%.

And the residual activity [3]?
The residual activity was 90%.

And the residual activity [4]?
The residual activity was 96%.

What about the residual activity [5] of the same molecule?
Its residual activity is 86%.

What about the residual activity [6] of the same molecule?
Its residual activity is 98%.

What about the residual activity [7] of the same molecule?
The residual activity was 91%.

And the residual activity [8]?
Its residual activity is 96%.

What about the residual activity [9] of the same molecule?
The residual activity was 95%.

What about the residual activity [10] of the same molecule?
The residual activity was 69%.
